An excerpt weighted towards active compounds, which were near 7.5% of everything screened.
ELG1 genotoxic: induces genotoxicity in HEK293T cells with luciferase-tagged ELG1; HEK293T ELG1-luciferase reporter, luminescence, 16 h; Potency, µM (top dose mostly 46 µM), hits mostly activators; 1.3% of 330,000 active; note: nearly all actives have a fitted effect of over 60% in size
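Genotoxic stress is detected as increased luminescence from luciferase-tagged ELG1 in HEK293T cells, measured with ONE-Glo after a 16 hr treatment at 37 °C.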
SMN2 splice enh: increases expression of the SMN2 splice variant; HEK293 SMN2-luciferase splicing reporter, luminescence, 30-36 h; Potency, µM (highest dose often 46.1 µM), usual class: activators; 2.8% of 210,000 active; AID 1458; note: nearly all actives have a fitted effect of over 55% in size
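HEK293 cells carry an SMN2 […]–luciferase reporter in which exon 7 inclusion puts luciferase in frame. Cells were plated 10-12 h before compound addition, then incubated 30-36 h at 37C. ONE-Glo luminescence was read; sodium butyrate at 4.5 mM final served as control.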
NPC1 promoter act: NPC1 promoter activation. Huh7 NPC1 promoter luciferase reporter, 24 h. Potency, µM (highest dose often 9.22 µM), usual class: activators. 2.4% of 320,000 active; note: nearly all actives have a fitted effect of over 60% in size
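Luminescence read-out of NPC1 promoter-driven luciferase in stably transfected Huh7 cells; compounds delivered in DMSO and left 24 h at 37C, 5% CO2, qHTS titration format.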
FLuc counter: firefly luciferase modulation, counter-screen for miR-21 project | Potency, µM (series often up to 57.5 µM), usual class: inhibitors | 6.9% of 360,000 active | P08659 | purified FLuc, Km substrates, luminescence inhibition; note: nearly all actives have a fitted effect of over 55% in size
Target sequence (P08659 whole entry, looked up): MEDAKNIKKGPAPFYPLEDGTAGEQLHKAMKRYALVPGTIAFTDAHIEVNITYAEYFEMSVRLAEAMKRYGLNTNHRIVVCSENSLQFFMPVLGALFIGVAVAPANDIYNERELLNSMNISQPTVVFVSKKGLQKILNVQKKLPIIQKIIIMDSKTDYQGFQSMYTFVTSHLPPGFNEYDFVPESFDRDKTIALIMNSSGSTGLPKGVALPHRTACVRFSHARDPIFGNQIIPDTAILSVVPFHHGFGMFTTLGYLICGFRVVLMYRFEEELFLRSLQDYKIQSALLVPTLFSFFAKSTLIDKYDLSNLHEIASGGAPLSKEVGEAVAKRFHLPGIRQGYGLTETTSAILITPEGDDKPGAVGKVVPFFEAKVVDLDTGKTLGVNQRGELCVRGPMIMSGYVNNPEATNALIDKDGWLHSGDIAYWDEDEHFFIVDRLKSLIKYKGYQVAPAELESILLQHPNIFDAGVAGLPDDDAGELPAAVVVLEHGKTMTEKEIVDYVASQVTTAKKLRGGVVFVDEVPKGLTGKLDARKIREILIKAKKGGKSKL
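Purified P. pyralis luciferase (10nM final) with 10uM D-luciferin and 10uM ATP (Km levels) in 50mM Tris acetate pH 7.5, 10mM Mg acetate, 0.01% Tween-20, 0.05% BSA; qHTS 6-point titration, ~60 µM downward; luminescence read.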
Rab9 promoter act: activators of Rab9 promoter; Huh7 Rab9 promoter-luciferase reporter, luminescence, 24 h; Potency, µM (top dose mostly 9.22 µM), most hits filed as activators; 2.8% of 320,000 active; note: nearly all actives have a fitted effect of over 60% in size
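Steps: seed 1500 Huh7 Rab9-luc cells per well, rest 2 h at 37 °C; add compound in DMSO; incubate 24 h; add luciferase reagent, 10 min ambient; read luminescence.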
Large screens that a line does not name were inactive; ! = a repeat was not active. Calls come from the whole dose curve; as a rule, active = well fitted curve in the direction sought with a large enough effect; inconclusive = small, poorly fitted or top-dose-only effect, or another doubt; inactive = no such curve, though single readings can be large; an effect the other way counts as inactive or inconclusive.

Cc1ccc(N=c2c([N+](=O)[O-])nn(-c3ccc(Cl)cc3)n2O)cc1C	NPC1 promoter act 1.6µM, Rab9 promoter act 1.3µM
O=C(NCc1ccc2c(c1)OCO2)c1cccnc1	none
CCNC(=O)CSC1=N/C(=C\c2ccc(O)c(OCC)c2)C(=O)N1c1ccc(OC(F)F)cc1	none (no result: SMN2 splice enh)
COc1ccc(C(=O)C2CCN(C(=O)c3ccc(C)cc3)CC2)cc1	none (no result: SMN2 splice enh)
Cc1cccc(NC(=O)CN2CCN(C(=O)c3ccc(-c4nc5ccccc5s4)o3)CC2)c1C	FLuc counter 24µM (no result: SMN2 splice enh)
Cc1cccc(-c2nc(CS(=O)CC(=O)NCCc3ccc(Cl)cc3)c(C)o2)c1 (stereo not given)	none (no result: SMN2 splice enh)
Cc1ccc(C)c(C(=O)Cn2ncc(Cl)c(Cl)c2=O)c1	none
COCCNC(=S)N/N=C/c1ccc([N+](=O)[O-])cc1	none (no result: SMN2 splice enh)
Cc1ccc(C(=O)N/N=C/c2cccc(OC(=O)/C=C/c3ccco3)c2)cn1	FLuc counter 12µM (no result: SMN2 splice enh)
Cc1cc(NC(=O)COc2ccccc2C)no1	ELG1 genotoxic inconclusive, NPC1 promoter act 3.2µM, FLuc counter 17µM, Rab9 promoter act 3.2µM (no result: SMN2 splice enh)
O=C(Nc1ccc2c(c1)OCCO2)c1coc2ccccc2c1=O	ELG1 genotoxic inconclusive, FLuc counter 0.757µM
CN(Cc1nc(-c2ccccc2)no1)C1CCOCC1	ELG1 genotoxic inconclusive, NPC1 promoter act 2.5µM, FLuc counter 17µM, Rab9 promoter act inconclusive (no result: SMN2 splice enh)
Cc1ccc(-n2c(SCC(=O)N/N=C/c3ccccc3OCC(=O)O)nc3ccccc3c2=O)cc1	none (no result: SMN2 splice enh)
CCNC(=O)c1sc2cc(C)ccc2c1Cl	ELG1 genotoxic inconclusive, NPC1 promoter act inconclusive, FLuc counter 10.7µM, Rab9 promoter act 3.16µM
CC[C@H](C)C(=O)O[C@H]1C[C@@H](C)C=C2C=C[C@H](C)[C@H](CC[C@@H]3C[C@@H](O)CC(=O)O3)[C@H]21	SMN2 splice enh 16µM!
CCC(=O)Nc1nnc(/C=C/c2ccc(OC)cc2)s1	NPC1 promoter act inconclusive, FLuc counter 6.01µM, Rab9 promoter act inconclusive (no result: SMN2 splice enh)
Nc1c(C(=O)Nc2ccc(OC(F)(F)F)cc2)nnn1Cc1ccccc1	none (no result: ELG1 genotoxic, NPC1 promoter act, Rab9 promoter act)
Cc1cccc2nc(CSc3ccc(Cl)cc3)cn12	ELG1 genotoxic inconclusive, SMN2 splice enh 11.2µM, NPC1 promoter act 3.16µM, FLuc counter 9.53µM, Rab9 promoter act 2.24µM
Cc1cc(C(=O)Nc2ccc([N+](=O)[O-])cn2)cs1	ELG1 genotoxic 9.2µM, NPC1 promoter act 2.51µM, FLuc counter 10.7µM, Rab9 promoter act 3.55µM (no result: SMN2 splice enh)
CC(C)CC(=O)N1CCN(c2ccc(NC(=O)c3ccco3)cc2)CC1	Rab9 promoter act 3.2µM (no result: SMN2 splice enh)
CCN(CC)c1ccc(CNC(=O)C/C(C)=N/NC(=O)COc2ccc(C)cc2Br)cc1	FLuc counter inconclusive (no result: SMN2 splice enh)
CC(=O)NS(=O)(=O)c1ccc(NC(=O)CSc2ccccc2)cc1	none (no result: SMN2 splice enh)
O=C(N/N=C/c1cccnc1)c1ccc2ccccc2c1O	ELG1 genotoxic inconclusive, FLuc counter 5.4µM (no result: SMN2 splice enh)
CC1(C)CC(=O)C(C=Nc2ccccc2Sc2ccccc2)=C(O)C1	none
COc1cc(/C=N/NC(=O)C2COc3ccccc3O2)ccc1O (stereo not given)	FLuc counter inconclusive (no result: SMN2 splice enh)
Cc1cc(NS(=O)(=O)c2ccc(NC(=O)/C=C/c3ccc(Br)cc3)cc2)no1	FLuc counter 19µM (no result: SMN2 splice enh)
Clc1ccc(-c2noc(CCCOc3ccccc3)n2)cc1	none
CCCCNC(=O)N(C)c1nc2ccccc2s1	ELG1 genotoxic inconclusive, NPC1 promoter act inconclusive, FLuc counter 13µM, Rab9 promoter act 1.8µM (no result: SMN2 splice enh)
O=C(Nc1ccccc1)N1CCCN(c2nccc(C(F)(F)F)n2)CC1	none (no result: SMN2 splice enh)
CC(C)(C)c1ccc(C(=O)NC(=S)N2CCOCC2)cc1	ELG1 genotoxic 8.2µM, NPC1 promoter act 2.24µM, FLuc counter 9.53µM, Rab9 promoter act 2.24µM (no result: SMN2 splice enh)
O=C(Nc1cccnc1)c1ccc(COc2ccccc2Cl)o1	FLuc counter inconclusive
Cc1ccc(OCCCC(=O)Nc2nnc(C3CCCO3)s2)c(C)c1 (stereo not given)	none (no result: SMN2 splice enh)
Cc1ccc2nc(-c3cccc(NC(=O)c4cccc5c(Cl)cccc45)c3)oc2c1	FLuc counter 2.4µM (no result: ELG1 genotoxic, NPC1 promoter act, Rab9 promoter act)
CC1(C)Cc2nc3sc4c(SCC(=O)NCc5ccco5)ncnc4c3cc2CO1	ELG1 genotoxic 2.1µM, SMN2 splice enh inconclusive, FLuc counter 5.4µM, Rab9 promoter act inconclusive
CCC(=O)N(C)CCc1cc2c(c(OC)c1/C=N/NC(=O)c1ccccc1O)OCO2	none
CCOC(=O)c1ccc(NC(=O)CC2C(=O)N(c3cccc(OC)c3)C(=O)N2CCOC)cc1 (stereo not given)	SMN2 splice enh 3.98µM
Cc1cc(Nc2ccccc2O)nc(C)n1	none (no result: ELG1 genotoxic, SMN2 splice enh, NPC1 promoter act, Rab9 promoter act)

High-throughput results (PubChem BioAssay)
